# From article PMC7862700, “An all-to-all approach to the identification of sequence-specific readers for epigenetic DNA modifications on cytosine”
# Legend:
# Assay in all cases: DAPPL (digital affinity profiling via proximity ligation, sequencing); 10 mM Tris-HCl pH 7.5, 50 mM NaCl, 1 mM DTT, 4% glycerol, room temperature, 30 min; GST-TFs on glutathione beads, 16-mer random dsDNA library, 0.1% formaldehyde crosslink after washing; high values mean tight binding
# [1] = target: T1, FEV (Homo sapiens, UniProt Q99581 1-238); conditions: protein: recombinant; tags: N-terminal GST; dsDNA, one strand shown
# T1 sequence: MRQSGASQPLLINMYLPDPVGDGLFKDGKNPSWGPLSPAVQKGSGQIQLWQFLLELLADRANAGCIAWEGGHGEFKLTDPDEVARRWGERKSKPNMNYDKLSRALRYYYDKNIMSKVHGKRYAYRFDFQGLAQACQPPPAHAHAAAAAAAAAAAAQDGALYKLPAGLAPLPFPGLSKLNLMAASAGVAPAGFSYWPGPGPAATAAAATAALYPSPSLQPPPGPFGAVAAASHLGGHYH
# Outline: (§1)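 Human transcription factors fused to GST were expressed in yeast, captured on glutathione beads, given DNA barcodes and pooled with a GST-only negative control. Pools were incubated with 200 nmole of a 16-mer random double-stranded DNA library in Tris/NaCl/DTT/glycerol buffer at room temperature for 30 min. They were then washed, crosslinked with 0.1% formaldehyde, proximity-ligated (BsaI/T4 ligase, 1 h, 37 °C), PCR-amplified and sequenced on an Illumina NextSeq500. Binding signal is each 6-mer's read frequency for a factor divided by its frequency for the GST control.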
# [2] = target: ETV5 (Homo sapiens, UniProt P41161 1-510); conditions: protein: recombinant; tags: N-terminal GST; dsDNA, one strand shown
# Outline: as §1
# [3] = target: HSF1 (Homo sapiens, UniProt Q00613 1-529); conditions: protein: recombinant; tags: N-terminal GST; chain copies: 3; dsDNA, one strand shown
# Outline: as §1
# [4] = target: T2, SPIC (Homo sapiens, UniProt Q8N5J4 1-248); conditions: protein: recombinant; tags: N-terminal GST; dsDNA, one strand shown
# T2 sequence: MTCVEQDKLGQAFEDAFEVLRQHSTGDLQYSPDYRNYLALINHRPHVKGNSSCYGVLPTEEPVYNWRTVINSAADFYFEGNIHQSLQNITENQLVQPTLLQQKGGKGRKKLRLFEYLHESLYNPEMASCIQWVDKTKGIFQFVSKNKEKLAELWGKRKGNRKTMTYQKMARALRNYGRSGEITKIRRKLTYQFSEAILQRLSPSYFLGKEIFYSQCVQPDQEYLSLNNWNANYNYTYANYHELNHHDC
# Outline: as §1
# [5] = target: ELF4 (Homo sapiens, UniProt Q99607 1-663); conditions: protein: recombinant; tags: N-terminal GST; dsDNA, one strand shown
# Outline: as §1
# [6] = target: T3, ELK4 (Homo sapiens, UniProt P28324-2 1-405); conditions: protein: recombinant; tags: N-terminal GST; dsDNA, one strand shown
# T3 sequence: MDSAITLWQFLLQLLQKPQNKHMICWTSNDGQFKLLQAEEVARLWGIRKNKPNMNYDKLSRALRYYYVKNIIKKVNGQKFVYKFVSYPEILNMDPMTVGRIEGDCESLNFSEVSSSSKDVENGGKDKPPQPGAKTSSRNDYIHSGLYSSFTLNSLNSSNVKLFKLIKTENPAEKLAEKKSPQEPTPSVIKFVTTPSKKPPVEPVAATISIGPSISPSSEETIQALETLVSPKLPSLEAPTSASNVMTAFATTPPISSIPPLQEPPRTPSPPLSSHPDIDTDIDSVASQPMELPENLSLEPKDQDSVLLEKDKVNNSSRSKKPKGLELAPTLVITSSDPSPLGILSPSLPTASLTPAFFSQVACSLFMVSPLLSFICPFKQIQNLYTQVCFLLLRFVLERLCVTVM
# Outline: as §1
# [7] = target: T4, ETV2 (Homo sapiens, UniProt O00321 1-342); conditions: protein: recombinant; tags: N-terminal GST; dsDNA, one strand shown
# T4 sequence: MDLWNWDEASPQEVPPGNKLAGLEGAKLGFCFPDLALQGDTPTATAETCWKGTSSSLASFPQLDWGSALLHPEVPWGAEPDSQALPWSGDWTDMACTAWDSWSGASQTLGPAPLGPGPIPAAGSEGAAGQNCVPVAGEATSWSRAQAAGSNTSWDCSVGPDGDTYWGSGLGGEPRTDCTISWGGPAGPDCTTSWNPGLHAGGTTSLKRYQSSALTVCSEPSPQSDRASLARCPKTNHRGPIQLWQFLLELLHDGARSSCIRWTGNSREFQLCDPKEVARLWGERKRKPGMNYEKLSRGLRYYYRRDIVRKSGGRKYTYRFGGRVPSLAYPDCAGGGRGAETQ
# Outline: as §1
# [8] = target: T5, ELF3 (Homo sapiens, UniProt P78545 1-371); conditions: protein: recombinant; tags: N-terminal GST; dsDNA, one strand shown
# T5 sequence: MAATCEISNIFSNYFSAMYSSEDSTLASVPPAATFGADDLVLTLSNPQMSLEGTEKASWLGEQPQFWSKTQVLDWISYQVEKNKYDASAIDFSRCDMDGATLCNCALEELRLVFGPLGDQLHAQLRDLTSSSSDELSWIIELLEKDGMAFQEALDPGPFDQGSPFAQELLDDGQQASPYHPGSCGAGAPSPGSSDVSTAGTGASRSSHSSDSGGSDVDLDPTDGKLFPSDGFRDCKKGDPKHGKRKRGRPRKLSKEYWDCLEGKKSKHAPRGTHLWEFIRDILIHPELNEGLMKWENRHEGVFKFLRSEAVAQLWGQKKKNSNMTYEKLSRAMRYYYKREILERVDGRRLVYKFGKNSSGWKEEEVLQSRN
# Outline: as §1
# [9] = target: CRX (Homo sapiens, UniProt O43186 1-299); conditions: protein: recombinant; tags: N-terminal GST; dsDNA, one strand shown
# Outline: as §1
# [10] = target: ETV1 (Homo sapiens, UniProt P50549 1-477); conditions: protein: recombinant; tags: N-terminal GST; dsDNA, one strand shown
# Outline: as §1
# [11] = target: T6, ERF (Homo sapiens, UniProt P50548 1-548); conditions: protein: recombinant; tags: N-terminal GST; dsDNA, one strand shown
# T6 sequence: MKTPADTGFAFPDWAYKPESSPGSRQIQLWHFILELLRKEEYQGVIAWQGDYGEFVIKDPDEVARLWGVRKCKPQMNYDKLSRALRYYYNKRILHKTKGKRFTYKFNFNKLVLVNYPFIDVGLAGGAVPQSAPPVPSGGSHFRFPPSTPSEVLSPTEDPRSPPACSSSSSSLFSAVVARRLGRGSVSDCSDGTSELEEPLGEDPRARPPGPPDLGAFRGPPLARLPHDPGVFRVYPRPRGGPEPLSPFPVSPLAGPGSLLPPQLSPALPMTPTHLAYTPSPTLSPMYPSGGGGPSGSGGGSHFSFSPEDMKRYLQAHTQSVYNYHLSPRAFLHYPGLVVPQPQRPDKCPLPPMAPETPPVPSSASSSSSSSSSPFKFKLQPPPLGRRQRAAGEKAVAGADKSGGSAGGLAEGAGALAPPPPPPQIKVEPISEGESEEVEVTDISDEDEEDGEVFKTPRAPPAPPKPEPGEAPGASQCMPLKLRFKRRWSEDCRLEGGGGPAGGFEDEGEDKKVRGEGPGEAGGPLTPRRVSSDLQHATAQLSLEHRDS
# Outline: as §1
# [12] = target: T7, ETV3L (Homo sapiens, UniProt Q6ZN32 1-361); conditions: protein: recombinant; tags: N-terminal GST; dsDNA, one strand shown
# T7 sequence: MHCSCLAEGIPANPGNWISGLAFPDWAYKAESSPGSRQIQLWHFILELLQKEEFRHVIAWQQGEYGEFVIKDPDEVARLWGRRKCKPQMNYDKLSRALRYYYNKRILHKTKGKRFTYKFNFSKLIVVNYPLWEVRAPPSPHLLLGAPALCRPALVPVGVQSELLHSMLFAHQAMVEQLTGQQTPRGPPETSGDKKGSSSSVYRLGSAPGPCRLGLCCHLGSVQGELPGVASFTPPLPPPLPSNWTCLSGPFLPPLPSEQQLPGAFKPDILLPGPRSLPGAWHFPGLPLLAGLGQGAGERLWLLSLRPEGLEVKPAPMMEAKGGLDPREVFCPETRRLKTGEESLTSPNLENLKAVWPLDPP
# Outline: as §1
# [13] = target: T8, ETS2 (Homo sapiens, UniProt P15036 1-469); conditions: protein: recombinant; tags: N-terminal GST; dsDNA, one strand shown
# T8 sequence: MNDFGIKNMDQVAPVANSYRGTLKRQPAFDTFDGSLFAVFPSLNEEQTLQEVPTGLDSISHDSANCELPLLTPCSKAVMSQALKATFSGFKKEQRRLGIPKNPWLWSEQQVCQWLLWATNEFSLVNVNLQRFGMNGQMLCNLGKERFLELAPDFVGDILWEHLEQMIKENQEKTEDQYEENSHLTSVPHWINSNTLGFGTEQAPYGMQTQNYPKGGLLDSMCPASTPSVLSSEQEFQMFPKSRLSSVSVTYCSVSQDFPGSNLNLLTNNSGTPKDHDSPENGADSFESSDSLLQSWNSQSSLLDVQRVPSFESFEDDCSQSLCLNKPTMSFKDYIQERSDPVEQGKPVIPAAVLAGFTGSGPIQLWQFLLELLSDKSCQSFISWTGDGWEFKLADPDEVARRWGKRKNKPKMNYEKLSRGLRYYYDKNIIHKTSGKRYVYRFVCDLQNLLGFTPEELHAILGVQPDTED
# Outline: as §1
# [14] = target: T9, SPDEF (Homo sapiens, UniProt O95238 1-335); conditions: protein: recombinant; tags: N-terminal GST; dsDNA, one strand shown
# T9 sequence: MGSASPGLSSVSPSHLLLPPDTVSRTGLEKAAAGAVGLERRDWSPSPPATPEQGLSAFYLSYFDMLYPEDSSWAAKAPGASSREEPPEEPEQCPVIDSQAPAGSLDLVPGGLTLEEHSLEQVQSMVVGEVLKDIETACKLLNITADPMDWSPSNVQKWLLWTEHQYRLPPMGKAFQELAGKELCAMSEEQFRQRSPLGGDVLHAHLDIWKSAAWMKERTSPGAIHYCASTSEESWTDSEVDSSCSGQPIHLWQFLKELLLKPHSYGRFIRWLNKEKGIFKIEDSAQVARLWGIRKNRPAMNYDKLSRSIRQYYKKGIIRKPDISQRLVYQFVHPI
# Outline: as §1
# [15] = target: T10, ETV7 (Homo sapiens, UniProt Q9Y603 1-341); conditions: protein: recombinant; tags: N-terminal GST; dsDNA, one strand shown
# T10 sequence: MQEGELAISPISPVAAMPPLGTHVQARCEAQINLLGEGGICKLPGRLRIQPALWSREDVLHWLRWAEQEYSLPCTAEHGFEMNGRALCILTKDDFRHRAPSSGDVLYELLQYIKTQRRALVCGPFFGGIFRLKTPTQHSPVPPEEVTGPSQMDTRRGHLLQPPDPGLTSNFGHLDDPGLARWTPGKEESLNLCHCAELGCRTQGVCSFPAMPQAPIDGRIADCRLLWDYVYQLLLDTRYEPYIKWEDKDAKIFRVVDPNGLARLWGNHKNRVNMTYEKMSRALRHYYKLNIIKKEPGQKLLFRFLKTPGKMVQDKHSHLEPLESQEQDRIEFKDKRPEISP
# Outline: as §1
# [16] = target: T11, ELF5 (Homo sapiens, UniProt Q9UKW6-2 1-255); conditions: protein: recombinant; tags: N-terminal GST; dsDNA, one strand shown
# T11 sequence: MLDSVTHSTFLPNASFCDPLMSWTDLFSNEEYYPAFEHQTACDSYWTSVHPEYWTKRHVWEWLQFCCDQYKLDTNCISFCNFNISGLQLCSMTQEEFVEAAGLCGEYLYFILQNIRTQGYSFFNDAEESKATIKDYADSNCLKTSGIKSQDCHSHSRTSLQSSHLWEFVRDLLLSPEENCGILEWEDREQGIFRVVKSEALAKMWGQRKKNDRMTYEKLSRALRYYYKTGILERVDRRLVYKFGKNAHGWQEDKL
# Outline: as §1
# [17] = target: T12, ETV3 (Homo sapiens, UniProt P41162-2 1-143); conditions: protein: recombinant; tags: N-terminal GST; dsDNA, one strand shown
# T12 sequence: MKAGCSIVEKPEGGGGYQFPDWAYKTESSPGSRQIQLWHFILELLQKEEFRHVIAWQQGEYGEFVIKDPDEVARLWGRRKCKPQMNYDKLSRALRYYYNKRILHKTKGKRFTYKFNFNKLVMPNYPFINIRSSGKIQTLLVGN
# Outline: as §1
# [18] = target: ETV6 (Homo sapiens, UniProt P41212 1-452); conditions: protein: recombinant; tags: N-terminal GST; dsDNA, one strand shown
# Outline: as §1
# ETV5, sequence (P41161 whole entry): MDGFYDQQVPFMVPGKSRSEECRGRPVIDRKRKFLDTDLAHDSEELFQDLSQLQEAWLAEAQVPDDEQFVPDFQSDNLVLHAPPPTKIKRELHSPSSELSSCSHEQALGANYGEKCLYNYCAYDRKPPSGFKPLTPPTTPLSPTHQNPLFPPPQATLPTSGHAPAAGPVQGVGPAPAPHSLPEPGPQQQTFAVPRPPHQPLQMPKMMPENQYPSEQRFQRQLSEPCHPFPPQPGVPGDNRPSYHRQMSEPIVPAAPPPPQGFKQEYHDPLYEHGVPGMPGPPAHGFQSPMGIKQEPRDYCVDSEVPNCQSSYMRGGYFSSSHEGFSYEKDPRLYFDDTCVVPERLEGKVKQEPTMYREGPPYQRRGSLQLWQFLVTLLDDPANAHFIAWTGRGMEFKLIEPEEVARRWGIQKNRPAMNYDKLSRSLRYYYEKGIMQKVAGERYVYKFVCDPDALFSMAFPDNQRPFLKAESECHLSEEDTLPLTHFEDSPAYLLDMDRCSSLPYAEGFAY
# CRX, sequence (O43186 whole entry): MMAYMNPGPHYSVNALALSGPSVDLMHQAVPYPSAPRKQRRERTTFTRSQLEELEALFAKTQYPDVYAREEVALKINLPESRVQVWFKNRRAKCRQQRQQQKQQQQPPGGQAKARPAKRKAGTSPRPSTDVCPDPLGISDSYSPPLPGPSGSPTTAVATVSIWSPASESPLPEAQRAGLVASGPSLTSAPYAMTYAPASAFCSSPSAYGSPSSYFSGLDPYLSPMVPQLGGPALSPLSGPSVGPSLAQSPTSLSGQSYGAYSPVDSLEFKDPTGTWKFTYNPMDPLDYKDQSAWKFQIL
# HSF1, sequence (Q00613 whole entry): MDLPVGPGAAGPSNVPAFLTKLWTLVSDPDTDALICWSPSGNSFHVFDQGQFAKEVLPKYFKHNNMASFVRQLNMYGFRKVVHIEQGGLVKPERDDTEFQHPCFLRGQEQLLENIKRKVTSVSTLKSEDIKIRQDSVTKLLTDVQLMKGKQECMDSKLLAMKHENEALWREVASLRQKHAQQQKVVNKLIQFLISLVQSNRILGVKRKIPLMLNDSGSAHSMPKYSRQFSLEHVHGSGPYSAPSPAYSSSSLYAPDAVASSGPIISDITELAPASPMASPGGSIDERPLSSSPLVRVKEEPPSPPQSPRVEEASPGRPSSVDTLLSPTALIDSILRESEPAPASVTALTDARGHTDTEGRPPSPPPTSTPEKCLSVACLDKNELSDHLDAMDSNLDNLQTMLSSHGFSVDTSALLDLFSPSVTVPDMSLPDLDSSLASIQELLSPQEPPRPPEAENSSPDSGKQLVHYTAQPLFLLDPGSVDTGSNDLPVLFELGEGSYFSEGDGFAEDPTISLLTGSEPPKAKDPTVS
# ETV1, sequence (P50549 whole entry): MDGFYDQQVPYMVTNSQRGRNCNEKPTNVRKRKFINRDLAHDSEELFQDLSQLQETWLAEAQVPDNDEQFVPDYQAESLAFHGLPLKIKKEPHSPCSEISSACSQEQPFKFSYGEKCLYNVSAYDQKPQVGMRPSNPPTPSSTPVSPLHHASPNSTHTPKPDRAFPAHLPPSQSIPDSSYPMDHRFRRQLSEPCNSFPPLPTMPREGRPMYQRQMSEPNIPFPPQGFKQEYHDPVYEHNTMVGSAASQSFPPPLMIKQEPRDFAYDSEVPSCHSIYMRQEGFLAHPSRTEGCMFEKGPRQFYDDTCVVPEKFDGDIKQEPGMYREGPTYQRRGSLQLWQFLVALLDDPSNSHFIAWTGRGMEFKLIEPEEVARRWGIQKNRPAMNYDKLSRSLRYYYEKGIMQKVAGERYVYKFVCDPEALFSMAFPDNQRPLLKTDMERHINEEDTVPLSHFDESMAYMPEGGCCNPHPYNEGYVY
# ETV6, sequence (P41212 whole entry): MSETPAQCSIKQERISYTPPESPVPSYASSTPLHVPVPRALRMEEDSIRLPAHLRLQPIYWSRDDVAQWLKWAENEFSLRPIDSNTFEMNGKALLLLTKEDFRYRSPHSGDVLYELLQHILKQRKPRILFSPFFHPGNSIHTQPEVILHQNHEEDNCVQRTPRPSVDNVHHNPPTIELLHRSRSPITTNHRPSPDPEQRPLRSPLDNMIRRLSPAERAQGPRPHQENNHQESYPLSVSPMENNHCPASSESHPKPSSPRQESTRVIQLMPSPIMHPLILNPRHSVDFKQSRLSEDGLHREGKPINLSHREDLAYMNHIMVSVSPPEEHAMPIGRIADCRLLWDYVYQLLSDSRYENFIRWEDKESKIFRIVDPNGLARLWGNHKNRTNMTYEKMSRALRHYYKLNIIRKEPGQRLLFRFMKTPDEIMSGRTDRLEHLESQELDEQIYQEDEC
# ELF4, sequence (Q99607 whole entry): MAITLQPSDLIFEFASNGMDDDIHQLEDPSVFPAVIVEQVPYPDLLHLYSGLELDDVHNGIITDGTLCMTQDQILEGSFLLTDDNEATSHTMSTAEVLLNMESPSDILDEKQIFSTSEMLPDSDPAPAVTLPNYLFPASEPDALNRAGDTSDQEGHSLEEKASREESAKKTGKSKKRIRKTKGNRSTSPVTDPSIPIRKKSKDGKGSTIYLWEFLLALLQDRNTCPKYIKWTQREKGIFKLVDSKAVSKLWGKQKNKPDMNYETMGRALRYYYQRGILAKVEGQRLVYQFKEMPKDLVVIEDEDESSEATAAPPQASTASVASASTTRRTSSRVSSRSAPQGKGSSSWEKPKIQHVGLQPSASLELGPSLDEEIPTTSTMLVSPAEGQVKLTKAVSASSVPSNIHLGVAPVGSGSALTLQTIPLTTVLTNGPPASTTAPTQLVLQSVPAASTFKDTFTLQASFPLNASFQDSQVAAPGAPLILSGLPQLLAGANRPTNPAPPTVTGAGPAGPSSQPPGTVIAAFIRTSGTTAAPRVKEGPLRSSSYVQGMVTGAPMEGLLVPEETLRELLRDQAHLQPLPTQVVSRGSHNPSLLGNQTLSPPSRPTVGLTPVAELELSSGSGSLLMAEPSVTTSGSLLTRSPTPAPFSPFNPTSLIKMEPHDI
sequence,measurement,setting,value
AAACTC,binding signal,[1],"1.18 fold enrichment (6-mer frequency, TF over GST control)"
same,binding signal,[2],"1.22 fold enrichment (6-mer frequency, TF over GST control)"
same,binding signal,[3],"1.18 fold enrichment (6-mer frequency, TF over GST control)"
same,binding signal,[4],"1.26 fold enrichment (6-mer frequency, TF over GST control)"
same,binding signal,[5],"1.22 fold enrichment (6-mer frequency, TF over GST control)"
same,binding signal,[6],"1.04 fold enrichment (6-mer frequency, TF over GST control)"
same,binding signal,[7],"1.3 fold enrichment (6-mer frequency, TF over GST control)"
same,binding signal,[8],"1.25 fold enrichment (6-mer frequency, TF over GST control)"
same,binding signal,[9],"1.18 fold enrichment (6-mer frequency, TF over GST control)"
same,binding signal,[10],"1.22 fold enrichment (6-mer frequency, TF over GST control)"
same,binding signal,[11],"1.24 fold enrichment (6-mer frequency, TF over GST control)"
same,binding signal,[12],"1.17 fold enrichment (6-mer frequency, TF over GST control)"
same,binding signal,[13],"1.19 fold enrichment (6-mer frequency, TF over GST control)"
same,binding signal,[14],"1.07 fold enrichment (6-mer frequency, TF over GST control)"
same,binding signal,[15],"1.24 fold enrichment (6-mer frequency, TF over GST control)"
same,binding signal,[16],"1.21 fold enrichment (6-mer frequency, TF over GST control)"
same,binding signal,[17],"1.15 fold enrichment (6-mer frequency, TF over GST control)"
same,binding signal,[18],"1.25 fold enrichment (6-mer frequency, TF over GST control)"
